Source: PubChem
Sampled rows, rich in hits. Any-hit rate of the full collection: about 12%.
Marburg entry inh = Marburg virus entry inhibition | Marburg virus pseudotyped entry inhibition, cell reporter | Potency, µM (series often up to 37.8 µM), for the others: at the highest dose activity change, negative = inhibition, most hits filed as inhibitors | actives 1.8% (n = 300,000); calls by dose curve; tested in HEK293 cells; further: potency means the concentration at half of the fitted maximal effect; on the % scale 0 is the no-effect control and ±100 the full control effect
Lassa entry inh = Lassa virus entry inhibition; Lassa virus pseudotype entry inhibition, cell reporter; AID 540256; Potency, µM (doses to about 37.9 µM), without a hit: top-dose activity change, negative = inhibition, hits mostly inhibitors; actives 1.2% (n = 300,000); calls by dose curve; tested in HEK293 cells; further: potency means the concentration at half of the fitted maximal effect; on the % scale 0 is the no-effect control and ±100 the full control effect; nearly all actives have a fitted effect of over 50% in size
Cycloheximide cs = counter-screen for Shiga toxin inhibitors: cycloheximide protein synthesis inhibition; actives 12% (n = 300,000); cell reporter, cycloheximide protein synthesis inhibition counterscreen; max response, %; AID 2314; in the data active means max response mostly above about 13%, no sharp cut-off; inactive means mostly below about 14%; further: read at 38.3 µM for the half of the compounds with a filed dose; 0% is about no effect
Shiga toxin inh = Shiga toxin inhibition | Vero cells, Shiga toxin protein synthesis inhibition reporter | inhibition, % at 38.7 µM | actives 9.2% (n = 290,000) | AID 2315; in the data active means inhibition mostly above about 28%, no sharp cut-off; inactive means mostly below about 43%; further: 0% is about no effect
* = called active by the depositor; [ ] = another dose, or the depositor's remark.

COc1cc(C=O)ccc1OCCOCCOc1cc(C)ccc1Cl was read as Marburg entry inh -4%, Lassa entry inh -17%, Cycloheximide cs 2 and Shiga toxin inh -3.
O=C(O)c1ccc(/C=C2\SC(=S)N(Nc3ccccc3)C2=O)cc1 was read as Marburg entry inh inconclusive, Lassa entry inh -12%, Cycloheximide cs 24* and Shiga toxin inh 80*.
COc1ccccc1CNC(=O)c1ccc2c(c1)OCO2 was read as Marburg entry inh 10%[46.1 µM], Lassa entry inh 27%, Cycloheximide cs 8 and Shiga toxin inh 10.
COc1cccc(C(=O)COc2ccc(NC(=O)c3ccccc3)cc2)c1 was read as Marburg entry inh inconclusive, Lassa entry inh 7%[46.1 µM], Cycloheximide cs 16* and Shiga toxin inh 37.
N#C/C(=C\Nc1ccc2c(c1)OCCO2)C(=O)NCc1ccco1 was read as Marburg entry inh -4%[46.1 µM], Lassa entry inh -30%, Cycloheximide cs 20 and Shiga toxin inh 32*.
Cc1ccc(C)c(NC(=S)NNC(=O)c2sccc2C)c1 was read as Marburg entry inh -1%, Lassa entry inh inconclusive, Cycloheximide cs 29* and Shiga toxin inh 121*.
`COc1cc2c(cc1NC(=O)c1cncc(Br)c1)oc1ccccc12` gave Marburg entry inh -24%, Lassa entry inh -15%, Cycloheximide cs -2 and Shiga toxin inh -9.
`Nc1nc(CSc2ncccn2)nc(Nc2ccccc2)n1` gave Marburg entry inh -2%, Lassa entry inh 9%, Cycloheximide cs 62* and Shiga toxin inh 139*.
Screening CC(C)c1ccc(NC(=O)c2sccc2-n2cccc2)cc1 returned Marburg entry inh -18%, Lassa entry inh -11%, Cycloheximide cs 56* and Shiga toxin inh 158*.
For Cc1ccc([N+](=O)[O-])cc1NC(=O)CN1CCC(C)CC1 the results were Marburg entry inh 4%, Lassa entry inh 5%, Cycloheximide cs -2 and Shiga toxin inh -14.
`COc1ccc(Nc2nc(-c3ccc(C)cc3)nc3ccccc23)c(OC)c1` gave Lassa entry inh 11%[46.1 µM].
`CN(Cc1nccs1)C(=O)c1ccc2nc(Cc3ccccc3F)oc2c1` gave Cycloheximide cs -3 and Shiga toxin inh -13.
`O=C(Nc1ccccn1)c1ccc(CN(c2ccccc2)S(=O)(=O)c2ccccc2)cc1` gave Marburg entry inh inconclusive, Lassa entry inh inconclusive, Cycloheximide cs -1 and Shiga toxin inh 1.
Screening Cc1cccc(NC(=S)NC(=O)c2cccs2)n1 returned Marburg entry inh inconclusive, Lassa entry inh inconclusive, Cycloheximide cs 24* and Shiga toxin inh 115*.
`O/N=C(/CCc1ccccc1)c1ccc2c(c1)OCCO2` gave Marburg entry inh 3%[46.1 µM], Lassa entry inh inconclusive, Cycloheximide cs 38* and Shiga toxin inh 75*.
COc1ccc(C2=N[C@@H](C(C)C)CO2)cc1 was read as Cycloheximide cs 64* and Shiga toxin inh active.
Screening COC(=O)c1sc(-c2ccc(Cl)cc2)cc1NC(=O)COCC(=O)O returned Cycloheximide cs -2 and Shiga toxin inh 1.
Screening CCC(=O)N1CCc2cc(Br)cc(S(=O)(=O)CCC(=O)Nc3ccc(CC)cc3)c21 returned Marburg entry inh -7%[46.1 µM] and Lassa entry inh 5%[46.1 µM].
For Clc1ccc(OCCSc2ncccn2)c(Br)c1 the results were Marburg entry inh inconclusive, Lassa entry inh -25%, Cycloheximide cs 41* and Shiga toxin inh 118*.
Screening COC(=O)c1ccc(CSc2nc3ccccc3c(=O)n2Cc2ccco2)o1 returned Marburg entry inh inconclusive, Lassa entry inh -28%, Cycloheximide cs 16* and Shiga toxin inh 18.
Screening CC(C)CC(=O)Nc1ccc2oc(-c3cccnc3)nc2c1 returned Marburg entry inh 17%, Lassa entry inh 2%, Cycloheximide cs 26* and Shiga toxin inh 37.
Screening CCC(=O)Nc1cccc(-c2nnc(SCC(=O)c3ccccc3)n2C)c1 returned Marburg entry inh 19%, Lassa entry inh 22%, Cycloheximide cs 36* and Shiga toxin inh 81*.
Screening COc1cc(/C=N/NC(N)=S)ccc1OC(=O)c1ccc(C)cc1 returned Marburg entry inh -2%, Lassa entry inh 1%, Cycloheximide cs 6 and Shiga toxin inh -30.
For Cc1cc(C(C)(C)C)oc1C(=O)N(CC(=O)NC1CCCC1)c1c(C)cccc1C the results were Marburg entry inh 10µM*, Lassa entry inh inconclusive, Cycloheximide cs -2 and Shiga toxin inh -9.
Screening CC1CCCCC1NC(=O)/C=C/c1nc2ccccc2s1 (stereo not given) returned Marburg entry inh 2%[46.1 µM], Lassa entry inh 7%[46.1 µM], Cycloheximide cs 30* and Shiga toxin inh 76.
For C[C@@H]1C(c2ccccc2)=CC(=O)c2nc3ccccc3cc2[C@@H]1C(=O)N1CCCC1 the results were Marburg entry inh -10%[14.2 µM].
For COCC1=C(C(=O)OC)C(c2ccccc2)N(C(C)=O)C(=O)N1 (stereo not given) the results were Marburg entry inh 1%[14.2 µM].
